Test results as given in PubChem BioAssay (NCI).
Compounds without any hit were thinned out: in the full panel of roughly 83,000, 20% have a hit.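 The endpoint reported here, percent growth, reads 100 for growth as untreated, 0 for no net growth and -100 for all cells dead.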 Activity calls are given as the source filed them. Rule for the calls: active = growth percent below 10; inactive = the rest.

What follows are molecules tested on HCT-116 colon (assay: NCI-60 one-dose screen, 48 h (100 = growth as untreated, 0 = no growth, -100 = all killed)). Details: 10 µM unless noted.

| Structure (SMILES) | growth |
| --- | --- |
| CCNCCNc1cc(-c2ccc(C#N)cc2)c(C#N)c2nc3ccccc3n12 | -27.2% (active) |
| CC[C@@H](C[C@H](CCO)c1ccccc1)c1cc2ccccc2o1 | 76.6% (inactive) |
| CCN(CCO)CC(=O)c1cc(Cl)cc(Cl)c1Cl | 98.9% (inactive) |
| C=C1C(=O)O[C@H]2[C@H]1CC/C(Cn1cc(CNCCc3c[nH]c4ccc(Cl)cc34)nn1)=C\CC[C@@]1(C)O[C@@H]21 | 11.2% (inactive) |
| C=C1c2c(C)nn(-c3ccc(N)cc3)c2N(C)C23CC1C1(C)c4c(C)nn(-c5ccc(N)cc5)c4N(C)C(C)(CC12)C3 (stereo unspecified) | 33.5% (inactive) |
| COc1ccc(Nc2ncc(Br)c(NCCCNC(=O)C3CCC3)n2)cc1 | 5.88% (active) |
| CC(C)n1nc(C#Cc2cccc(NC(=O)c3cccc(C(F)(F)F)c3)c2)c2c(N)ncnc21 | -50.6% (active) |
| COC(=O)c1ccc2oc(NC(=O)c3ccc(N4CCOCC4)c([N+](=O)[O-])c3)nc2c1 | 93% (inactive) |
| COc1cc2oc(-c3cccc(C(=O)Nc4ccc(C)cc4)c3)cc(=O)c2c(OC)c1OC | 19.6% (inactive) |
| COc1ccc(/C=C(\C#N)n2nnc3cc(F)c(F)cc32)c(OC)c1OC | 52.9% (inactive) |
| C=C(CNCCc1ccc(O)cc1)[C@@H]1CC[C@]2(COC3CCCCO3)CC[C@]3(C)[C@H](CC[C@@H]4[C@@]5(C)CCC(NCCO)C(C)(C)[C@@H]5CC[C@]43C)[C@@H]12 (stereo partly specified) | -95.3% (active) |
| C[C@@H]1CC[C@@H]2[C@@H]1[C@H](OC(=O)c1ccc3ccccc3c1)[C@]1(C3CCCCC3)C[C@@H](OC(=O)CO)[C@@]2(C)O1 | 28.3% (inactive) |

What follows are molecules tested on HCC-2998 colon in the same assay as above. Details: 10 µM unless noted.

| Structure (SMILES) | growth |
| --- | --- |
| Clc1cnc(Nc2ccc(OCCN3CCCC3)cc2)nc1NCc1ccco1 | 59.1% (inactive) |
| COc1ccc(Oc2nc(Nc3ccc(N4CCCCC4)nc3)ncc2NC(=O)c2cc(OC)cc(OC)c2)cc1 | 65.8% (inactive) |
| CCCn1nc(-c2ccccc2)c2c(-c3ccccc3)onc2c1=O | 85.3% (inactive) |
| COc1ccc(/C(C)=C(\c2ccc(Cl)cc2)c2ccc(OCCCN(C)C)cc2)cc1F | 48.2% (inactive) |
| CCN(CC)N=Nc1nn(C(=O)Nc2ccc(Cc3ccccc3)cc2)c2ccc(Cl)cc12 | 43.2% (inactive) |
| C=C1C(=O)O[C@H]2[C@H]1CC/C(COC(=O)NCc1ccc(Cn3c(=O)sn(CCCCl)c3=O)cc1)=C\CC[C@@]1(C)O[C@@H]21 | 91.4% (inactive) |
| NC(=S)N/N=C/C(=O)O | 104% (inactive) |
| C=C(C)[C@@H]1CC[C@]2(CNCCO)CC[C@]3(C)[C@H](CC[C@@H]4[C@@]5(C)CCC(N)[C@@](C)(CO)[C@@H]5CC[C@]43C)[C@@H]12 (stereo partly specified) | -8.22% (active) |
| Clc1ccc2c(NCCCN3CCN(c4nc(-n5ccnc5)nc5ccccc45)CC3)ccnc2c1 | 95.7% (inactive) |
| O=C1C(Cl)C(c2ccccc2Cl)N1n1cnnc1 (stereo unspecified) | 98.4% (inactive) |
| COC(=O)c1ccc(CSc2nnc(-c3ccncc3)o2)cc1 | 110% (inactive) |
| C#CC[C@H](N)C(=O)O | 116% [20 µM] (inactive) |
| CN1CCN(C(=O)[C@]23CCC(C)(C)C[C@@H]2C2=CC[C@@H]4[C@@]5(C)Cc6c([nH]c7ccccc67)C(C)(C)[C@@H]5CC[C@@]4(C)[C@]2(C)CC3)CC1 | 99.4% (inactive) |
| Cc1cc(N2CCCCC2)nc(N(CCNc2ccnc3cc(Cl)ccc23)Cc2ccccn2)n1 | 84.6% (inactive) |
| CCN(CC)c1ccc(Nc2ccc(CC(=O)c3ccccc3)cc2)cc1 | 94.9% (inactive) |
| COc1ccc(/C=C2\C=C(c3ccccc3)N(CCc3ccccc3)C2=O)cc1OC | 73.3% (inactive) |
| CCn1nc(C#Cc2c(C)ccc3c(Nc4ccc(Cl)cc4)nccc23)c2c(N)ncnc21 | 31.6% (inactive) |
| Cc1ccc(S(=O)(=O)Nc2sccc2-c2nc(-c3ccccc3)no2)cc1 | 97.8% (inactive) |
| CCCCCOC(=O)c1cccc(NC(=O)CN(CC)CC)c1 | 98.9% (inactive) |
| COc1cc2oc(-c3cccc(C(=O)Nc4ccc(C#N)cc4)c3)cc(=O)c2c(O)c1OC | 83.1% (inactive) |

| Structure (SMILES) | growth |
| --- | --- |
| COc1ccc(-n2ncn(CCCCCCn3cnn(-c4ccc(OC)cc4)c3=O)c2=O)cc1 | 110% (inactive) |
| COc1ccc(C2CC(c3ccccc3)=NN2c2nc(C)c(C(C)=O)s2)cc1 (stereo unspecified) | 107% (inactive) |
| CC(C)(C)CC(C)(C)Nc1c(-c2ccc(-c3ccccc3)cc2)nc2cnccn12 | 93.7% (inactive) |
| N#Cc1cccc(-c2nc3ccccn3c2NCCN2CCOCC2)c1 | 96.1% (inactive) |
| C=C1C(=O)O[C@H]2[C@H]1CC/C(COC(=O)/C=C/C(=O)NCc1ccc(Cn3c(=O)sn(-c4ccccc4)c3=O)cc1)=C\CC[C@@]1(C)O[C@@H]21 | 54.4% (inactive) |
| CCC(C)NCc1ccccc1 (stereo unspecified) | 102% (inactive) |
| CC(C)n1nc(C#Cc2cccc3cc(-c4cccc(C(F)(F)F)c4)ncc23)c2c(N)ncnc21 | 98.1% (inactive) |
| CCNCCNc1cc(-c2ccc(C#N)cc2)c(C#N)c2nc3ccccc3n12 | 41% (inactive) |
| CC[C@@H](C[C@H](CCO)c1ccccc1)c1cc2ccccc2o1 | 109% (inactive) |
| CCN(CCO)CC(=O)c1cc(Cl)cc(Cl)c1Cl | 98.2% (inactive) |
| C=C1C(=O)O[C@H]2[C@H]1CC/C(Cn1cc(CNCCc3c[nH]c4ccc(Cl)cc34)nn1)=C\CC[C@@]1(C)O[C@@H]21 | 103% (inactive) |
| C=C1c2c(C)nn(-c3ccc(N)cc3)c2N(C)C23CC1C1(C)c4c(C)nn(-c5ccc(N)cc5)c4N(C)C(C)(CC12)C3 (stereo unspecified) | 85.8% (inactive) |
| COc1ccc(Nc2ncc(Br)c(NCCCNC(=O)C3CCC3)n2)cc1 | 42.4% (inactive) |
| CC(C)n1nc(C#Cc2cccc(NC(=O)c3cccc(C(F)(F)F)c3)c2)c2c(N)ncnc21 | 2.89% (active) |
| COC(=O)c1ccc2oc(NC(=O)c3ccc(N4CCOCC4)c([N+](=O)[O-])c3)nc2c1 | 105% (inactive) |
| COc1cc2oc(-c3cccc(C(=O)Nc4ccc(C)cc4)c3)cc(=O)c2c(OC)c1OC | 49.9% (inactive) |
| COc1ccc(/C=C(\C#N)n2nnc3cc(F)c(F)cc32)c(OC)c1OC | 114% (inactive) |
| C=C(CNCCc1ccc(O)cc1)[C@@H]1CC[C@]2(COC3CCCCO3)CC[C@]3(C)[C@H](CC[C@@H]4[C@@]5(C)CCC(NCCO)C(C)(C)[C@@H]5CC[C@]43C)[C@@H]12 (stereo partly specified) | -89.5% (active) |
| C[C@@H]1CC[C@@H]2[C@@H]1[C@H](OC(=O)c1ccc3ccccc3c1)[C@]1(C3CCCCC3)C[C@@H](OC(=O)CO)[C@@]2(C)O1 | 51.3% (inactive) |
